Efa HMGR inh – inhibitors of E. faecalis class II HMGR, primary screen, biochemical, Enterococcus faecalis; HMG-CoA reductase (Enterococcus faecalis, mvaE); purified E. faecalis HMGR, NADPH absorbance 340 nm kinetic; inhibition, % at 10 µM; actives 0.41% (n = 190,000); AID 1066, 2008;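 active = inhibition above a set limit, the median over all tested compounds plus 3 SD, cut at about 9.5% in these data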;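 note: enzyme runs in reverse so mevalonate oxidation gives rising NADPH absorbance; 0% = complete reaction with DMSO and 100% = background rate lacking mevalonate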
dFosB activator – activators of delta FosB homodimer, primary screen, biochemical, fluorescence polarization, TAMRA-CDK5 oligo, single point | Protein FosB (Mus musculus), P13346 | purified delta FosB; percent of positive-control signal above neutral wells | activation, % at 25 µM | actives 0.99% (n = 340,000) | AID 493131, 2011;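 active = mean activation above about 17%, with every replicate also reaching it, limit read from the data, passing the limit was not always enough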
Target sequence (P13346 whole entry, looked up): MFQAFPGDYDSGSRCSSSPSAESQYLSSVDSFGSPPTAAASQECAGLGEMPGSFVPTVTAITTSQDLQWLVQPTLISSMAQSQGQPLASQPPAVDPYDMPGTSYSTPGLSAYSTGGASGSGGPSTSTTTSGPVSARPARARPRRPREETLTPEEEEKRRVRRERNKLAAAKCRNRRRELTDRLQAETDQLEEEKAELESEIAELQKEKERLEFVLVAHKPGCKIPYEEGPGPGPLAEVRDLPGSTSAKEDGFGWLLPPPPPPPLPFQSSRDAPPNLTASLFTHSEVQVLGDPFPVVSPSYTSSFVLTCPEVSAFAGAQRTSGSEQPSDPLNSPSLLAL
14-3-3 Bad inh – inhibitors of 14-3-3 zeta/Bad binding, primary screen, biochemical, TR-FRET, bovine 14-3-3 zeta. 14-3-3 protein zeta/delta (Bos taurus), P63103. TR-FRET 14-3-3zeta/Dy647-pBad peptide displacement, 1 h. inhibition, % at 21.7 µM. actives 0.71% (n = 220,000). AID 781, 2007;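 active = inhibition above about 70%, limit read from the data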;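 note: 0% = full 14-3-3 plus peptide FRET controls and 100% = background without 14-3-3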
Target sequence (P63103 whole entry, looked up): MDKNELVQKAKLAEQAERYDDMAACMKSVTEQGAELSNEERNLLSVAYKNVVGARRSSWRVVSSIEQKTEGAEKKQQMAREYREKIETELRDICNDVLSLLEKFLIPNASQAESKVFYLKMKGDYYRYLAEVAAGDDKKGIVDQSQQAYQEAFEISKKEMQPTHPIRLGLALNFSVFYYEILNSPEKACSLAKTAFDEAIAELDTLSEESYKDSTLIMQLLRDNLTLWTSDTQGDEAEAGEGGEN
NCF1 inh – p47phox/p22phox peptide binding inhibitors, primary screen, biochemical, uHTS, NADPH oxidase regulatory subunit. fluorescence polarization, 2 h. actives 0.53% (n = 220,000). AID 1274, 2008. Neutrophil cytosol factor 1 (Homo sapiens), P14598. inhibition, % at 24.7 µM;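 active = inhibition above about 30%, limit read from the data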;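 note: 0% = p47phox with labelled peptide and 100% = labelled peptide alone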
* hit, by the source's call; nt = not tested or not shown; + = active, no number; [ ] = dose if it differs, or a comment. In the library only some 1.9% were active in any assay of this set; here they are far more common.

SMILES | Efa HMGR inh | dFosB activator | 14-3-3 Bad inh | NCF1 inh
Cc1ccsc1/C=C1/NC(=O)N(Cc2ccc(F)cc2)C1=O | 15.0* | 0.0 | -8.5 | -7.3
COc1cc(C(=O)NCc2nnc(SCC(=O)c3ccccc3)o2)cc(OC)c1OC | nt | -6.8 | nt | nt
CCn1c(Cc2c(C)[nH]c3ccccc23)nnc1SCC(=O)NCc1ccccc1 | -3.2 | -7.0 | 0.3 | 40.8*
COc1ccc(OC)c(NC(=O)c2ccc(CN3CCc4ccccc4C3)cc2)c1 | nt | 0.0 | nt | nt
COc1ccc(NC(=O)c2cc(-c3ccc(C)c(C)c3O)n[nH]2)cc1Cl | nt | 12.9 | nt | nt
O=C(Nc1ccc(-c2csc(Nc3ccccc3)n2)cc1)c1cc([N+](=O)[O-])cc(C(F)(F)F)c1 | nt | 1.0 | -4.6 | 35.0*
CC(C)NC(=O)c1c(O)c2ccccc2[nH]c1=O | -5.2 | -0.6 | 4.6 | -0.9
Cc1cc(C)cc(N(CCC#N)C(=O)CSc2nc3nc(C)cc(C)n3n2)c1 | -1.0 | 0.5 | -1.0 | -16.3
O=C(Nc1ccccc1)c1cc([N+](=O)[O-])ccc1Cl | nt | 7.3 | 0.6 | 41.8*
O=C(O)C(Cc1ccccc1)N1C(=O)/C(=C/C=C/c2ccco2)SC1=S (stereo not drawn) | nt | -11.2 | 95.2* | -70.6
Cc1cc(C)c2oc(C(=O)Nc3ccc(S(=O)(=O)Nc4nccs4)cc3)cc(=O)c2c1 | nt | 1.5 | 1.3 | -36.6
CN(Cc1ccccc1)S(=O)(=O)c1ccc2c(c1)n(C)c(=O)n2C | 2.5 | -10.3 | -8.4 | 2.3
C(#CCN1CCOCC1)COCCOC(c1ccccc1)c1ccccc1 | 0.3 | -3.1 | -17.6 | 2.4
Cc1cc(C)c(NC(=O)CSc2nc3ncc(Br)cc3[nH]2)c(Cl)c1 | nt | 69.1* | nt | nt
CCSC1(SCC)N=C(N)C2(C#N)C(c3ccccc3)NC(C)=C(C)C12C#N (stereo not drawn) | -1.7 | -6.2 | -6.8 | -11.4
Cc1ccccc1NC(=O)Cn1nnc(C(=O)NCc2ccco2)c1N | 12.7* | 0.1 | 1.5 | 0.8
CN1CCN(c2ccc(S(=O)(=O)N3CCCCC3)cc2NC(=O)/C=C/c2ccc(Cl)c([N+](=O)[O-])c2)CC1 | nt | 52.5* | nt | nt
CC(/C=N\NC(=O)CN1CCN(S(=O)(=O)c2ccc(C)cc2)CC1)=C\c1ccccc1 | 4.8 | -17.2 | 80.5*[fluorescence artefact?] | -9.9
CCC(CC)C(=O)OCC(=O)Nc1cccc([N+](=O)[O-])c1 | -4.1 | -1.4 | -4.1 | -4.7
c1cc2c(cc1C1CCCCC1)c1c3n2CCCNC3CCC1 (stereo not drawn) | 3.1 | 25.4* | -2.6 | -5.3
C=CCc1ccc(OCC(O)CN2CCN(c3ccccc3)CC2)c(OC)c1 (stereo not drawn) | nt | -12.0 | nt | nt
Cc1c(C(=O)N2CCCC2)sc(NC(=O)c2cccs2)c1C#N | -6.4 | -4.7 | 18.6 | -19.7
COc1ccc(NC(=S)NCc2ccc(S(N)(=O)=O)cc2)cc1OC | 1.6 | 2.7 | -11.5 | 5.4
Cc1cc(=O)n(CC(C)C)c(O)c1C#N | 1.2 | -1.1 | 74.5* | -19.8
CN1CCC(N(C)CC(=O)Nc2ccccc2N2CCOCC2)CC1 | -8.2 | -5.4 | 78.8* | -11.6
SMILES | Efa HMGR inh | dFosB activator | 14-3-3 Bad inh | NCF1 inh
CCOc1ccccc1NC(=O)c1c(Br)cnn1C | -4.2 | -3.4 | 4.7 | 38.2*
COCCCNCCCOc1ccc(Cl)cc1Br | 1.6 | -6.1 | 73.9* | -19.4
Cc1cccc(N2CCN(CCNC(=O)c3cc4c(s3)CS(=O)(=O)C4)CC2)c1C | -3.8 | -2.9 | 2.3 | -26.4
O=C(Nc1ccc(-n2nncc2-c2ccco2)cc1)c1cc2ccccc2oc1=O | -1.7 | -17.1 | 79.3*[fluorescence artefact?] | -1.9
COC(=O)c1ccc(C(NC(=O)OCc2ccccc2)/C(C)=C/[C@@H](C)C(=O)NCc2ccc(-c3ccccc3)cc2)cc1 (stereo partly drawn) | 14.2* | -4.1 | 6.0 | -12.3
Cc1cccc(NC(=O)Cn2cnc3c(cnn3-c3ccc(F)cc3)c2=O)c1C | -3.2 | 48.5* | 13.4 | 11.9
C=CCOc1c(Br)cc(CNc2nccs2)cc1OC | 14.1* | -3.4 | 0.8 | -10.6
COc1ccc(C2C(C(C)=O)=C(O)C(=O)N2c2nc3ccccc3s2)cc1OC (stereo not drawn) | -2.9 | -9.6 | -8.2 | -9.3
Cc1ccc2c(c1)c1c3n2CCCNC3CCC1 (stereo not drawn) | -2.5 | 0.1 | -3.5 | -7.4
O=C(NC1CC1)c1cc(-c2ccco2)nc2ccccc12 | nt | -10.3 | 83.1* | 19.0
Cc1ccc2nc(NC(=O)CN(C)S(=O)(=O)c3ccc(Br)s3)sc2c1 | -1.1 | -1.6 | -6.2 | -4.3
CCOC(=O)c1sc2nc(CC(=O)OC)nc(NCCN3CCOCC3)c2c1C | -8.0 | -0.2 | -14.0 | -7.1
CCc1ccccc1NC(=O)c1ccc2nc(N3CCOCC3)sc2c1 | nt | -6.1 | nt | nt
CCN(CC)N=Nc1ccc(S(N)(=O)=O)cc1 | 10.2* | -5.1 | -0.7 | -3.7
CC1=CC(C)(C)n2c(O)c(C3=NC(=S)NC3=O)c3cc(OC(=O)c4cccc5ccccc45)cc1c32 | -2.7 | -9.5 | 10.3 | 0.7
COCCNC(=O)C(c1ccccc1)N(C(=O)Cn1nnc2ccccc21)c1cccnc1 (stereo not drawn) | -1.7 | -5.8 | 7.9 | -2.8
COC(=O)c1ccc(NC(=O)CSc2nnnn2C2CCCCC2)cc1 | -8.7 | 2.7 | -0.3 | 0.1
O=C(NCc1ccccc1Cl)c1cc([N+](=O)[O-])ccc1Cl | 18.7* | 2.1 | -2.1 | 0.5
CCOc1ccc(C2NC(=O)C(C#N)=C(S)N2c2ccc(OC)cc2)cc1OC (stereo not drawn) | -4.9 | -3.9 | 17.5 | 0.1
CCC(CC)C(=O)c1c[nH]c(C(=O)NCc2ccco2)c1 | -11.2 | -0.7 | -33.3 | -7.5
Cc1cc([N+](=O)[O-])nn1CC(=O)NCc1nc2ccccc2[nH]1 | -5.5 | 3.3 | -6.3 | 41.2*
O=C(/C=C/c1ccc2c(c1)OCO2)c1ccc(F)cc1 | -8.8 | 2.6 | -1.1 | 1.5
Cc1cc(C)c(Nc2cc(S(=O)(=O)O)c(N)c3c2C(=O)c2ccccc2C3=O)c(C)c1 | -1.2 | -20.6 | 73.0*[fluorescence artefact?] | 58.9*
Cc1ccc(S(=O)(=O)Nc2csc(C)c2C(=O)O)cc1 | nt | -6.2 | 72.8* | -19.5
CCN(c1ccccc1)S(=O)(=O)c1ccc(C(=O)OC(C)C(=O)NCCC2=CCCCC2)cc1 (stereo not drawn) | 0.0 | -12.6 | -8.4 | -14.6
SMILES | Efa HMGR inh | dFosB activator | 14-3-3 Bad inh | NCF1 inh
O=C1COc2ccc(C(=O)COC(=O)c3ccccc3F)cc2N1 | nt | 2.7 | nt | nt
O=C(O)c1ccc(COc2ccccc2/C=C2\NC(=O)N(Cc3ccc(F)cc3)C2=O)cc1 | 10.9* | -2.5 | -3.0 | -15.1
CCC(=O)c1c[nH]c(C(=O)NCc2cccnc2)c1 | -2.3 | -4.1 | 80.1* | -8.5
CC(C)N(Cc1cn(C)nc1-c1cccc(Cl)c1)CC1CCC(=O)N1 (stereo not drawn) | -4.3 | -0.7 | -3.7 | 1.0
CCC1CCC(N2CCN(c3ccccc3F)CC2)CC1 (stereo not drawn) | nt | 1.7 | nt | nt
Cc1cc2nc3ccc(=[N+](C)C)cc-3sc2cc1N | nt | -174.0 | -124.5 | +
